# Values quoted from earlier work in PubChem BioAssay AID977611.
# Hit rate of the full screen: of about 3,900 compounds, about 3,900 (100%) were called active. No cut-off is given here; in the data, nearly all actives have Kd up to about 4200 µM. The set was probably picked from earlier hits. The list shows a part of the results. Starred links: 1 amine or outer side, 2 acyl side, 3 side chain; linkers in the order of their positions; H or OH if unused. Where a SMILES comes first, the peptide text is derived from it. Non-standard residues stand in square brackets, D forms with d. Residues, ends and D or L forms follow the SMILES beside them. Peptide text beside a SMILES is read from it. The star is where a group is joined. *: point of attachment. X1 = C[C@@H]1CCCN1*; Orn(CH(NH2)2) = NC(N)NCCC[C@H](N)C(=O)O; Propyl = CCC*
# Assay: PubChem AID 977611
# Settings: PDB protein-ligand complexes, literature Kd
compound,measurement,setting,value
CNc1nc2c(CC[C@H]3O[C@@H](OC)[C@H](O)[C@@H]3O)c3nc(N)[nH]c(=O)c3cc2[nH]1,Kd,"protein: tRNA guanine transglycosylase (TGT), PDB entry 4leq",0.288 µM (active)
O=C(O)c1ccc2nsnc2c1,Kd,"protein: Pantothenate synthetase (T2A, E77G mutation), PDB entry 4ddm",3500 µM (active)
COc1ccc([C@H]2OC[C@H](C)[C@@H]([C@@H](C)[C@@H](OC)[C@@H](C)CCC(=O)[C@H](C)[C@@H](C/C=C/N(C)C=O)OC)O2)cc1,Kd,"protein: Actin, alpha skeletal muscle, PDB entry 4k43",0.132 µM (active)
CC(C)C[C@H](NC(=O)[C@H](Cc1ccc(O)cc1)NC(=O)[C@H](CCC(=O)O)NC(=O)[C@H](CCC(=O)O)NC(=O)[C@H](Cc1c[nH]c2ccccc12)NC(=O)[C@H](CO)NC(=O)[C@@H](NC(=O)[C@H](Cc1ccccc1)NC(=O)[C@@H](NC(=O)[C@@H](N[C@@H](C)O)[C@@H](C)O)C(C)C)[C@@H](C)O)C(=O)N[C@@H](CC(=O)O)C(=O)N[C@@H](Cc1c[nH]c2ccccc12)C(=O)N[C@H](C(N)=O)C(C)C (H-[X1]VFTSWEEYLDWV-NH2),Kd,"protein: Proprotein convertase subtilisin/kexin type 9, PDB entry 4nmx",0.66 µM (active)
H-DDYLWGLEAGEGISDLFD-OH,Kd,"protein: retinoblastoma (Rb), PDB entry 1n4m",0.19 µM (active)
CC[C@H](C)[C@H](NC(=O)CNC(=O)[C@H](CCC(=O)O)NC(=O)[C@@H](N)CCC(=O)O)C(=O)N[C@@H](Cc1c[nH]c2ccccc12)C(=O)N[C@@H](C)C(=O)O (H-EEGIWA-OH),Kd,"protein: RIM1? PDZ Domain, PDB entry 1zub",0.27 µM (active)
CC1(C)Nc2nc(N)[nH]c(=O)c2N=C1C(=O)NCC(=O)NCCS(=O)(=O)C[C@H]1O[C@@H](n2cnc3c(N)ncnc32)[C@H](O)[C@@H]1O,Kd,"protein: 2-amino-4-hydroxy-6-hydroxymethyldihydropteridine pyrophosphokinase/dihydropteroate synthase HPPK-DHPS, PDB entry 4pzv",2 µM (active)
CCCOC[C@H](NC(=O)[C@@H](NC(=O)[C@@H]1CCCN1C(=O)[C@@H](NC(=O)[C@@H](NC(C)=O)C(C)C)[C@@H](C)O)C(C)C)C(=O)N[C@H](C(=O)N[C@@H](C)C(N)=O)[C@@H](C)O (Ac-VTPVS(Propyl)TA-NH2),Kd,"protein: UDP-N-ACETYLGLUCOSAMINE--PEPTIDE N-ACETYLGLUCOSAMINYLTRANSFERASE 110 KDA SUBUNIT, PDB entry 4cdr",7.9 µM (active)
H-VPPPVPPPPS-OH,Kd,"protein: Ponsin, PDB entry 2o9v",288 µM (active)
CC(=O)N[C@H](C(=O)N1CCC[C@H]1C(=O)N1CCC[C@H]1C(=O)N1CCC[C@H]1C(=O)N[C@H](C(=O)N1CCC[C@H]1C(=O)N1CCC[C@H]1C(=O)N[C@@H](CCCNC(N)N)C(=O)N[C@@H](CCCNC(N)N)C(=O)N[C@@H](CCCNC(N)N)C(N)=O)C(C)C)C(C)C,Kd,"protein: Grb2(N-terminal SH3 domain), PDB entry 3gbq",3.5 µM (active)
C[C@H](N)C(=O)N1CCC[C@H]1C(=O)N1CCC[C@H]1C(=O)N[C@@H](CO)C(=O)N[C@@H](CC(N)=O)C(=O)N1CCC[C@H]1C(=O)N1CCC[C@H]1C(=O)N1CCC[C@H]1C(=O)N[C@@H](CCCNC(N)N)C(=O)N1CCC[C@H]1C(=O)N1CCC[C@H]1C (H-APPSNPPP[Orn(CH(NH2)2)]P-X1),Kd,"protein: tandem SH3domains of p47phox, PDB entry 1ov3",0.19 µM (active)
H-GTCVAARTRPVLSY-OH,Kd,"protein: WD REPEAT-CONTAINING PROTEIN 5, WDR5, PDB entry 4cy1",0.181 µM (active)
H-GGRRPYIL-OH,Kd,"protein: Neurotensin Receptor 1 Mutant TM86V Delta-IC3A, PDB entry 3zev",0.0023 µM (active)
CNC(=O)C[C@@H]1NC(=O)c2csc(n2)-c2ccc(-c3nc(N(CCCCC(=O)O)C(=O)OC4CCC(C(=O)O)CC4)cs3)nc2-c2csc(n2)-c2csc(n2)[C@H]([C@@H](O)c2ccccc2)NC(=O)CNC(=O)c2nc(sc2COC)[C@H](C(C)C)NC(=O)c2nc1sc2C (stereo partly drawn),Kd,"protein: E. coli K-12 Elongation factor Tu 1, PDB entry 3u2q",0.006 µM (active)
NCc1csc2ccccc12,Kd,"protein: CATIONIC TRYPSIN, PDB entry 4abb",31 µM (active)
NCc1csc2ccc(Br)cc12,Kd,"protein: CATIONIC TRYPSIN, PDB entry 4abf",24 µM (active)
CO[C@H]1O[C@H](CNS(=O)(=O)c2c(C)cc(C)cc2C)[C@@H](O)[C@H](O)[C@@H]1O,Kd,"protein: FUCOSE-BINDING LECTIN PA-IIL, PDB entry 3zdv",3.3 µM (active)
NC(=O)C[C@H](NC(=O)CNC(=O)CNC(=O)[C@H](CCCNC(N)N)NC(=O)CNC(=O)CNC(=O)CNC(=O)CNC(=O)[C@@H](N)CO)C(=O)NCC(=O)NCC(=O)NCC(=O)NCC(=O)NCC(=O)NCC(=O)O (H-SGGGG[Orn(CH(NH2)2)]GGNGGGGGG-OH),Kd,"protein: Outer membrane porin 1a (Ia;b;F)(OmpF), PDB entry 3o0e",1.8 µM (active)
H-SGRGK(Ac)G-OH,Kd,"protein: ATPase family AAA domain-containing protein 2 ATAD2A bromodomain, PDB entry 4tt2",22 µM (active)
CNc1nc2cc3nc(N)[nH]c(=O)c3cc2[nH]1,Kd,"protein: Queuine tRNA-ribosyltransferase TGT, PDB entry 4q4s",0.112 µM (active)
Nc1nc2cc3nc(NCCN4CCCCC4)[nH]c3cc2c(=O)[nH]1,Kd,"protein: Queuine tRNA-ribosyltransferase TGT, PDB entry 4q4o",0.0343 µM (active)
O=c1[nH]cnc2cc3nc(NCCN4CCOCC4)[nH]c3cc12,Kd,"protein: Queuine tRNA-ribosyltransferase TGT, PDB entry 4q4r",0.369 µM (active)
O=c1[nH]cnc2cc3nc(NCCN4CCCCC4)[nH]c3cc12,Kd,"protein: Queuine tRNA-ribosyltransferase TGT, PDB entry 4q4p",0.407 µM (active)
